Measurements published in PubChem BioAssay AID1159580 (chemical genetic matrix, 2015).
“And” between values parts separate entries of the source, which are not always exact repeats. Equal values may be shown once. The campaign covered roughly 5,500 compounds. About 2,000 (36%) were called active. Another 18% or so got no clear call; they are omitted. Cut-off read from the data, not from the text of the source: active = normalized growth mostly below about 0.91 (no sharp cut-off); inconclusive = no clear call, values can overlap the other calls; inactive = mostly above about 0.92. This is one part of the list.

Assay: chemical genetic growth profiling, strain panel (AID 1159580);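 note: tested at 20 µM; growth read once vehicle control cultures reached saturation at 30 °C; 1 = growth at the plate median or of vehicle wells; lower values mean less growth of the strain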
Settings: growth OD
[1] = S. cerevisiae deletion strains, locus YAL013W, strain DEP1, stronger effect = lower value
[2] = S. cerevisiae deletion strains, locus YAL040C, strain CLN3, stronger effect = lower value
[3] = S. cerevisiae deletion strains, locus YCL061C, strain MRC1 (second series), stronger effect = lower value
[4] = S. cerevisiae deletion strains, locus YDR150W, strain NUM1, stronger effect = lower value
[5] = S. cerevisiae deletion strains, locus YDR363W, strain ESC2, stronger effect = lower value
[6] = S. cerevisiae deletion strains, locus YER002W, strain NOP16, stronger effect = lower value
[7] = S. cerevisiae deletion strains, locus YGR078C, strain PAC10, stronger effect = lower value
[8] = S. cerevisiae deletion strains, locus YJR075W, strain HOC1, stronger effect = lower value
[9] = S. cerevisiae deletion strains, locus YMR263W, strain SAP30, stronger effect = lower value
[10] = S. cerevisiae deletion strains, locus YNL128W, strain TEP1, stronger effect = lower value
[11] = S. cerevisiae deletion strains, locus YNL175C, strain NOP13, stronger effect = lower value
[12] = S. cerevisiae deletion strains, locus YNL197C, strain WHI3, stronger effect = lower value
[13] = S. cerevisiae deletion strains, locus YNL224C, strain SQS1, stronger effect = lower value
[14] = S. cerevisiae deletion strains, locus YOR083W, strain WHI5 (second series), stronger effect = lower value
[15] = S. cerevisiae deletion strains, locus YPL055C, strain LGE1, stronger effect = lower value
[16] = S. cerevisiae deletion strains, locus YPL241C, strain CIN2, stronger effect = lower value
[17] = S. cerevisiae deletion strains, locus YGR229C, strain SMI1, stronger effect = lower value
[18] = S. cerevisiae deletion strains, locus YMR307W, strain GAS1, stronger effect = lower value
[19] = S. cerevisiae deletion strains, locus YNL153C, strain GIM3, stronger effect = lower value
[20] = S. cerevisiae deletion strains, locus YNL322C, strain KRE1, stronger effect = lower value
[21] = S. cerevisiae deletion strains, locus YBR229C, strain ROT2, stronger effect = lower value
[22] = S. cerevisiae deletion strains, locus YDL101C, strain DUN1, stronger effect = lower value
[23] = S. cerevisiae deletion strains, locus YEL061C, strain CIN8, stronger effect = lower value
[24] = S. cerevisiae deletion strains, locus YHR030C, strain SLT2, stronger effect = lower value
[25] = S. cerevisiae deletion strains, locus YJR043C, strain POL32, stronger effect = lower value
[26] = S. cerevisiae deletion strains, locus YKL190W, strain CNB1, stronger effect = lower value
[27] = S. cerevisiae deletion strains, locus YLR039C, strain RIC1, stronger effect = lower value
[28] = S. cerevisiae deletion strains, locus YLR262C, strain YPT6, stronger effect = lower value
[29] = S. cerevisiae deletion strains, locus YOL006C, strain TOP1, stronger effect = lower value

Measured: normalized growth

CS(=N)(=O)CC[C@H](N)C(=O)O (stereo partly specified)
inactive: [1] 0.995 | [2] 0.993 | [3] 0.997 | [4] 1.02 | [5] 0.962 | [6] 1 | [7] 0.969 | [8] 1.01 | [9] 1.01 | [10] 0.991 | [11] 0.989 | [12] 0.983 | [13] 0.999 | [14] 0.989 | [15] 1 | [16] 1

N[C@@H](Cc1ccc(O)c(I)c1)C(=O)O
inactive: [1] 0.997 | [2] 0.991 | [3] 1 | [5] 1.01 | [6] 1.02 | [7] 1.01 | [17] 1.01 | [8] 0.991 | [18] 0.992 | [19] 1 | [11] 1 | [12] 0.997 | [13] 1.01 | [14] 1.02 | [15] 0.979 | [16] 0.993

N[C@@H](Cc1c[nH]c2ccc(O)cc12)C(=O)O
inactive: [1] 1.02 | [2] 0.959 | [3] 1.01 | [4] 1.03 | [5] 1.01 | [6] 1 | [8] 1.01 | [9] 0.997 | [11] 1.03 | [12] 1 | [13] 1.01 | [20] 1.01 | [14] 1.02 | [15] 1.03 | [16] 1

O=C(O)Cc1ccccc1I
inactive: [1] 1 | [21] 0.996 | [22] 0.99 | [4] 0.988 | [23] 1.02 | [7] 0.989 | [24] 1.06 | S. cerevisiae deletion strains, locus YHR087W, strain rtc3, stronger effect = lower value 0.994 | S. cerevisiae deletion strains, locus YJL187C, strain SWE1, stronger effect = lower value 0.952 | [25] 1 | [8] 0.985 | [26] 1.02 | [27] 1.03 | S. cerevisiae deletion strains, locus YLR058C, strain SHM2 (second series), stronger effect = lower value 1 | S. cerevisiae deletion strains, locus YLR085C, strain ARP6, stronger effect = lower value 1.05 | [28] 1.05 | S. cerevisiae deletion strains, locus YML094W, strain GIM5, stronger effect = lower value 1.01 | S. cerevisiae deletion strains, locus YMR219W, strain ESC1, stronger effect = lower value 1.01 | [9] 1.01 | [19] 0.975 | S. cerevisiae deletion strains, locus YNL298W, strain CLA4 (second series), stronger effect = lower value 1.07 | [20] 1 | S. cerevisiae deletion strains, locus YNR030W, strain Alg12, stronger effect = lower value 1.03 | [29] 1.11 | [15] 0.978 | [16] 1.02 | S. cerevisiae deletion strains, locus YPR135W, strain CTF4, stronger effect = lower value 1.05

O=C(O)Cc1cc(I)c(Oc2cc(I)c(O)c(I)c2)c(I)c1
active: S. cerevisiae deletion strains, locus YHR079C, strain IRE1, stronger effect = lower value 0.762 | S. cerevisiae deletion strains, locus YKL068W, stronger effect = lower value 0.917 | S. cerevisiae deletion strains, locus YKL085W, strain MDH1 (second series), stronger effect = lower value 0.924 | S. cerevisiae deletion strains, locus YKL085W, strain MDH1, stronger effect = lower value 0.924 | S. cerevisiae deletion strains, locus YLR113W, strain HOG1, stronger effect = lower value 0.418 | S. cerevisiae deletion strains, locus YOR231W, strain MKK1, stronger effect = lower value 0.67 | S. cerevisiae deletion strains, locus YPL256C, strain CLN2, stronger effect = lower value 0.679 | S. cerevisiae deletion strains, locus YPR163C, strain tif3, stronger effect = lower value 0.719
0.989 (inactive) and 0.84 (active): [24]
inactive: [1] 0.948 | S. cerevisiae deletion strains, locus YBR021W, strain FUR4, stronger effect = lower value 1.03 | [21] 0.936 | S. cerevisiae deletion strains, locus YCL029C, strain bik1, stronger effect = lower value 0.96 | S. cerevisiae deletion strains, locus YDL035C, strain GPR1, stronger effect = lower value 0.982 | S. cerevisiae deletion strains, locus YDL074C, strain BRE1, stronger effect = lower value 0.942 | [22] 0.955 | S. cerevisiae deletion strains, locus YDL134C, strain PPH21, stronger effect = lower value 0.968 | S. cerevisiae deletion strains, locus YDL185W, strain tfp1, stronger effect = lower value 0.931 | S. cerevisiae deletion strains, locus YDL192W, strain arf1, stronger effect = lower value 0.957 | S. cerevisiae deletion strains, locus YDR101C, strain arx1, stronger effect = lower value 0.979 | [4] 0.943 | S. cerevisiae deletion strains, locus YDR162C, strain NBP2, stronger effect = lower value 0.847 | S. cerevisiae deletion strains, locus YDR318W, strain mcm21, stronger effect = lower value 0.98 | S. cerevisiae deletion strains, locus YDR388W, stronger effect = lower value 0.955 | S. cerevisiae deletion strains, locus YDR502C, strain sam2, stronger effect = lower value 0.957 | [23] 0.964 | S. cerevisiae deletion strains, locus YER110C, stronger effect = lower value 0.973 | S. cerevisiae deletion strains, locus YER155C, strain BEM2, stronger effect = lower value 0.97 | S. cerevisiae deletion strains, locus YER167W, strain BCK2, stronger effect = lower value 0.97 | S. cerevisiae deletion strains, locus YGL078C, strain dbp3, stronger effect = lower value 0.94 | S. cerevisiae deletion strains, locus YGL086W, strain mad1, stronger effect = lower value 0.982 | S. cerevisiae deletion strains, locus YGL248W, strain PDE1, stronger effect = lower value 0.965 | [7] 0.958 | S. cerevisiae deletion strains, locus YGR135W, strain pre9, stronger effect = lower value 0.942 | [17] 0.973 | S. cerevisiae deletion strains, locus YGR252W, strain gcn5, stronger effect = lower value 1.06 | S. cerevisiae deletion strains, locus YHR079C, strain IRE1 (second series), stronger effect = lower value 0.973 | S. cerevisiae deletion strains, locus YHR094C, strain hxt1, stronger effect = lower value 0.956 | S. cerevisiae deletion strains, locus YHR129C, strain ARP1, stronger effect = lower value 0.976 | S. cerevisiae deletion strains, locus YHR200W, strain rpn10, stronger effect = lower value 0.959 | S. cerevisiae deletion strains, locus YIL066C, strain RNR3, stronger effect = lower value 0.97 | S. cerevisiae deletion strains, locus YIL073C, strain SPO22, stronger effect = lower value 1.02 | S. cerevisiae deletion strains, locus YIL125W, strain kgd1, stronger effect = lower value 0.944 | S. cerevisiae deletion strains, locus YIR030C, strain dcg1, stronger effect = lower value 0.939 | S. cerevisiae deletion strains, locus YJL095W, strain BCK1, stronger effect = lower value 0.924 and 0.892 | S. cerevisiae deletion strains, locus YJL134W, strain LCB3, stronger effect = lower value 0.954 | S. cerevisiae deletion strains, locus YJL168C, strain set2, stronger effect = lower value 0.942 | S. cerevisiae deletion strains, locus YJL187C, strain SWE1 (second series), stronger effect = lower value 0.949 | [25] 1.06 | S. cerevisiae deletion strains, locus YJR066W, strain TOR1, stronger effect = lower value 0.864 | [8] 1 | S. cerevisiae deletion strains, locus YKL009W, strain mrt4, stronger effect = lower value 0.945 | [26] 0.946 | S. cerevisiae deletion strains, locus YKR001C, strain vps1, stronger effect = lower value 0.931 | [27] 0.817 | S. cerevisiae deletion strains, locus YLR058C, strain SHM2, stronger effect = lower value 0.959 | S. cerevisiae deletion strains, locus YLR102C, strain apc9, stronger effect = lower value 0.935 | [28] 0.749 | S. cerevisiae deletion strains, locus YLR268W, strain sec22, stronger effect = lower value 0.963 | S. cerevisiae deletion strains, locus YLR330W, strain CHS5, stronger effect = lower value 0.967 | S. cerevisiae deletion strains, locus YLR342W, strain FKS1 (second series), stronger effect = lower value 1.02 | S. cerevisiae deletion strains, locus YLR371W, strain rom2, stronger effect = lower value 0.987 | S. cerevisiae deletion strains, locus YLR418C, strain cdc73, stronger effect = lower value 0.911 | S. cerevisiae deletion strains, locus YML016C, strain PPZ1, stronger effect = lower value 0.95 | S. cerevisiae deletion strains, locus YML032C, strain rad52, stronger effect = lower value 0.983 | S. cerevisiae deletion strains, locus YML124C, strain tub3, stronger effect = lower value 0.951 | S. cerevisiae deletion strains, locus YMR078C, strain ctf18, stronger effect = lower value 0.96 | S. cerevisiae deletion strains, locus YMR223W, strain ubp8, stronger effect = lower value 1.01 | [9] 0.944 | [18] 1.07 | S. cerevisiae deletion strains, locus YNL067W, strain RPL9B, stronger effect = lower value 0.969 | [10] 0.952 | [19] 0.951 | S. cerevisiae deletion strains, locus YNL183C, strain NPR1, stronger effect = lower value 0.829 | S. cerevisiae deletion strains, locus YNL233W, strain BNI4, stronger effect = lower value 0.968 | S. cerevisiae deletion strains, locus YNL250W, strain rad50, stronger effect = lower value 0.923 | S. cerevisiae deletion strains, locus YNL271C, strain bni1, stronger effect = lower value 0.942 | S. cerevisiae deletion strains, locus YNL298W, strain CLA4, stronger effect = lower value 0.952 | S. cerevisiae deletion strains, locus YNL307C, strain MCK1, stronger effect = lower value 0.982 | [20] 0.962 | S. cerevisiae deletion strains, locus YNR052C, strain pop2, stronger effect = lower value 0.973 | [29] 0.862 | S. cerevisiae deletion strains, locus YOL012C, strain htz1 0.639 | S. cerevisiae deletion strains, locus YOL147C, strain pex11, stronger effect = lower value 0.965 | S. cerevisiae deletion strains, locus YOR061W, strain CKA2, stronger effect = lower value 0.929 | S. cerevisiae deletion strains, locus YOR069W, strain VPS5, stronger effect = lower value 0.962 | S. cerevisiae deletion strains, locus YOR136W, strain idh2, stronger effect = lower value 0.997 | S. cerevisiae deletion strains, locus YOR144C, strain elg1, stronger effect = lower value 0.947 | S. cerevisiae deletion strains, locus YOR184W, strain ser1, stronger effect = lower value 1.03 | S. cerevisiae deletion strains, locus YOR316C, strain cot1, stronger effect = lower value 0.941 | [15] 0.922 | [16] 0.953 | S. cerevisiae deletion strains, locus YPR119W, strain clb2, stronger effect = lower value 0.95 | S. cerevisiae deletion strains, locus YPR141C, strain kar3, stronger effect = lower value 0.924 | S. cerevisiae deletion strains, locus YPR167C, strain met16, stronger effect = lower value 0.98 | S. cerevisiae deletion strains, strain wtn01, stronger effect = lower value 0.95 | S. cerevisiae strains, strain wild type, stronger effect = lower value 0.96
